# High-throughput results as filed in PubChem.
# Rows were chosen to be rich in hits. Some 0.69% of all compounds tested hit in one or more screens of this group.
# Vif-A3G inh – Vif-A3G binding inhibition; Q9HC16; HeLa A3G-eYFP + Vif (tagged APOBEC3G with the HIV-1 protein that degrades it), YFP fluorescence, overnight; Potency, µM (doses to about 46.1 µM), for the others: top-dose activity, negative = active, hits mostly inhibitors; hit rate 0.076% among 410,000; AID 602310; note: % is set by controls: 0 for no effect and ±100 for the full control effect; nearly all actives have a fitted effect of over 60% in size
# Target sequence (Q9HC16 whole entry, looked up): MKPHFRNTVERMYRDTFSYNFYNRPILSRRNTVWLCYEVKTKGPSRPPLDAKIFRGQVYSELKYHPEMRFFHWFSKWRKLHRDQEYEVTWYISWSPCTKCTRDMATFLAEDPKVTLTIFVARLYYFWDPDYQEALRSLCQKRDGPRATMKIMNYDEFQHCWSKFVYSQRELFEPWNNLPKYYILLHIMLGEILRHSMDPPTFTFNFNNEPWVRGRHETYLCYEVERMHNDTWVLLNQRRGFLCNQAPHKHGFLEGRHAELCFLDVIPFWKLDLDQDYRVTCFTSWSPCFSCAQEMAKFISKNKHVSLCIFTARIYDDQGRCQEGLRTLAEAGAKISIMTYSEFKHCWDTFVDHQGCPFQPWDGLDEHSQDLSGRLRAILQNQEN
#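 HeLa cells stably expressing Vif and C-terminally eYFP-tagged A3G, seeded overnight at 37 deg C, then exposed to compound by pintool overnight at 37 deg C. Rise in yellow fluorescence (Ex 488/Em 500-530, Acumen) marks blocked Vif-driven A3G degradation.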
# GRP78 ERSR act – induces the endoplasmic reticulum stress response in human glioma cells. Potency, µM, inactives show at the highest dose activation, usual class: activators. U87-MG GRP78 promoter luciferase reporter, 16 h. hit rate 0.02% among 420,000; note: series mostly up to about 76 µM; % of control where 0% means no effect; nearly all actives have a fitted effect of over 35% in size
#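 Stably transfected U87-MG glioma cells carrying a GRP78-based luciferase sensor; 16 h compound incubation. Luminescence end-point read 10 min after Bright-Glo addition at room temperature.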
# FUS yeast rescue – suppressors of FUS proteinopathy in yeast; hit rate 0.24% among 390,000; AID 1347120; S. cerevisiae FUS-expressing, growth rescue, OD600, 24 h; Potency, µM (series often up to 76.6 µM), hits mostly activators;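 note: plate controls were DMSO vehicle for no effect and reference control for full effect; nearly all actives have a fitted effect of over 55% in size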
#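 S. cerevisiae expressing FUS from galactose induction served as the toxicity model. Growth after 24hr at 30C, read as absorbance at 600 nm, indicates suppression of toxicity; compounds dosed at several concentrations.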
# PINK1 expr mod – changes PINK1 expression; PINK1 immunofluorescence, high-content cytometry, 24 h; hit rate 0.2% among 410,000; Potency, µM (highest dose often 76.6 µM), for inactives: top-dose activation (PINK1 increase), usual class: activators; AID 624263; active = well fitted activation curve with a large enough effect; inconclusive = small, poorly fitted or top-dose-only effect; cell line not stated here; note: % of control where 0% means no effect; nearly all actives have a fitted effect of over 65% in size
#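 PINK1 protein level read as immunofluorescence by microplate cytometer in a fixed, stained stable cell line after 24 h exposure to five compound concentrations, with CCCP as control.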
# Vif-A3F inh – blocks the Vif interaction with APOBEC3F. Potency, µM (doses to about 46.1 µM), for the others: at the highest dose activity, negative = active. HeLa A3F-eYFP + Vif (tagged APOBEC3F with the HIV-1 protein that degrades it), YFP fluorescence increase. hit rate 0.2% among 390,000; note: % of control where 0% means no effect; nearly all actives have a fitted effect of over 65% in size
#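 HeLa cells stably expressing Vif plus C-terminally eYFP-tagged A3F were seeded, incubated overnight at 37 deg C, dosed with compound, incubated overnight again at 37 deg C. Yellow fluorescence (Ex 488/Em 500-530) reported blocked Vif-mediated A3F-eYFP degradation.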
# Abeta yeast res – restores growth of yeast expressing A-beta42 peptide; yeast expressing A-beta42, growth rescue, OD600, 48 h; response scale: 0% DMSO, 100% iron-clioquinol control; Potency, µM (doses to about 46.1 µM), hits mostly activators; hit rate 0.063% among 410,000; note: nearly all actives have a fitted effect of over 55% in size
#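 Yeast A-beta toxicity model in growth medium with pinned compounds, 48 h at 30 C; growth read as absorbance at 600 nm. Normalized to FeCl3/clioquinol equimolar mix (positive) and DMSO (negative).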
# The depositor's hits bear a star; i = inactive; u = inconclusive; x = not tested or not shown; [ ] = another dose, or the depositor's remark. Unless noted, calls come from the whole dose curve; as a rule, active = well fitted curve in the direction sought with a large enough effect; inconclusive = small, poorly fitted or top-dose-only effect, or another doubt; inactive = no such curve, though single readings can be large; an effect the other way counts as inactive or inconclusive. Potency is the fitted concentration of half-maximal effect.
SMILES,Vif-A3G inh,GRP78 ERSR act,FUS yeast rescue,PINK1 expr mod,Vif-A3F inh,Abeta yeast res
COc1ccc(/C=N/NC(=O)c2cccnc2)cc1CSc1ccccn1,7.08µM*,-1.6%,i,8.2%,-2.7%,i
COc1ccc(OC)c(-c2cc(Cl)c3c(c2)CC(CNC(=O)c2cccnc2SC)O3)c1 (stereo not given),x,-4.2%,x,-0.4%,x,x
Cc1c(C(=O)OC/C(O)=C(\C#N)c2nc3ccccc3[nH]2)oc2ccccc12,u,-2.1%,i,1.9%,22.4µM*,i
COc1ccccc1Cc1c(-c2ccc(C#N)cc2)nc2c(Cl)cc(C(F)(F)F)cn12,x,x,i,10.1%,x,i
CCn1c(O)c(/C=N/N=C/c2ccc(OC)cc2)c2cc(C3=NNC(=O)CC3)ccc21,u,0.9%,i,u,4.47µM*,i
COc1cccc(CNC(=O)c2c(OC)cc(=O)n3c2CCN(C(=O)C2CC24CCCCC4)CC3)c1 (stereo not given),x,-2.0%,x,-0.8%,x,x
Nc1cc(Nc2ccccc2)c2nonc2c1[N+](=O)[O-],u,-4.3%,i,44.7µM*,u,i
CC1Cc2ccccc2N1C(=O)CSC1=NCCS1 (stereo not given),0.9%,1.1%,i,11.2µM*,-12.5%,i
Cn1c(N)c(-c2ccccc2)c2ccc([N+](=O)[O-])cc2c1=O,8.91µM*,-6.2%,i,1.6%,u,i
COC(=O)c1ccc(C2Nc3ccc(/C(C)=N/NC(=O)C(OC)c4ccccc4)cc3C3C=CCC32)cc1 (stereo not given),-2.3%,-4.8%,4.47µM*,0.1%,-4.3%,i
CO[C@H]1[C@H](NC(=O)C(C)C)c2ccccc2C12CCN(Cc1c(C)nn(C)c1Cl)CC2,x,-5.9%,x,1.0%,x,x
CCOC(=O)c1c(/N=C/C2=C(O)CCCC2=O)sc(C)c1C,-0.6%,-7.0%,i,4.8%,-27.0%,i
CCN(CC)CCN(C(=O)c1ccc2c(c1)CCCC2)c1nc2ccc(C)cc2s1,-0.7%,-3.0%,u,28.2µM*,u,i
N#C/C(=C\c1ccc(C(=O)O)cc1)c1nc2sc3c(c2c(=O)[nH]1)CCCC3,u,-0.7%,i,31.6µM*,u,i
COc1ccccc1-c1ccnc(-n2ncc(C(=O)N(C)C(C)c3ccon3)c2C2CC2)n1 (stereo not given),x,6.1%,x,0.4%,x,x
COc1cc(-c2cccc(OC)c2OC)cc2c1OCCN(Cc1cn[nH]c1-c1ccc(Cl)cc1)C2,x,-2.1%,x,2.4%,x,x
CC(C)c1c(C(=O)NCC(C)(C)N2CCOCC2)cnn1-c1nccc(-c2cccs2)n1,x,-3.1%,x,-1.0%,x,x
O=C(O)C1CCN(C(=O)c2ccccc2N2C(=O)[C@@H]3Cc4c([nH]c5ccccc45)C(c4cccc(Cl)c4)N3C2=O)CC1 (stereo not given in full),-0.3%,-2.3%,12.6µM*,0.7%,-0.5%,i
CN(C)c1c2ccccc2nc2c(F)c(F)c(F)c(F)c12,u,u,i,13.1%,u,i
COc1ccccc1Nc1nnc(SCC(=O)NC(=O)Nc2ccc3c(c2)OCCO3)s1,-9.2%,-2.4%,i,11.2µM*,-27.2%,i
COC(=O)C1CCN(Cc2ccc3c(c2)CN(C(=O)c2cc(C)oc2C)CCO3)CC1,x,-2.4%,x,-0.3%,x,x
S=C(NCCc1cccc(Cl)c1)NC1CCCCC1,-0.6%,-0.1%,i,u,u,7.08µM*
COc1cc(C(=O)N2CCc3c([nH]c4ccccc34)C2c2ccccc2)cc(OC)c1OC (stereo not given),4.3%,-4.7%,u,0.5%,2.7%,i
Cc1nc(N2CCC(C)CC2)c2c(C)c(C(=O)Nc3ccc(C(F)(F)F)cc3)sc2n1,0.0%,4.1%,i,39.8µM*,-8.7%,i
Cc1cccc(N(C)C(=O)CN(C)S(=O)(=O)c2ccc3[nH]c4c(c3c2)CCCC4)c1,0.1%,-4.9%,31.6µM*,0.3%,-14.0%,i
SMILES,Vif-A3G inh,GRP78 ERSR act,FUS yeast rescue,PINK1 expr mod,Vif-A3F inh,Abeta yeast res
Cc1c2ccccc2nc2c(F)c(N(C)C)c(F)c(F)c12,u,5.1%,i,-0.9%,25.1µM*,i
O=C(c1ccc2c(c1)N(Cc1ccc(Cl)cc1)C(=O)c1ccccc1S2(=O)=O)N1CCCC1,-0.6%,-0.2%,31.6µM*,0.8%,7.4%,i
COc1ccc2nc3ccccc3nc2c1NC(=O)c1ccc(Cl)cc1Cl,3.98µM*,-2.2%,x,3.8%,u,i
C[N+](C)(C)CCC(=O)N1C/C(=C/c2ccccc2)C(=O)/C(=C\c2ccccc2)C1,7.94µM*,-14.0%,x,-5.4%,u,i
CCCCC1=CC2=C(c3ccco3)C(=O)C(C)(OC(=O)c3ccc(OC)cc3)C(=O)C2=CN1CC1CC1 (stereo not given),-3.5%,-2.3%,20µM*,5.0%,1.7%,i
Cc1c(N=C2N=C(NC(=O)c3ccc(F)cc3)c3ccccc32)c(=O)n(-c2ccccc2)n1C,-1.0%,-1.3%,i,39.8µM*,-10.8%,i
COC(=O)c1ccccc1-c1cc(C)cc2c1OC(CNC(=O)c1cc(C)n(C)n1)C2 (stereo not given),x,-1.1%,x,-0.2%,x,x
Cc1ccc2nc(/C(C#N)=C/c3ccc(O)c(O)c3)[nH]c2c1,u,18.5%,i,4.2%,u,i
CC1(C2CCN(Cc3c[nH]c4ccccc34)CC2)NC(=O)N(CCN2CCOCC2)C1=O (stereo not given),x,-0.6%,x,1.9%,x,x
COc1ccccc1/C=C1\Cc2ccccc2C1=O,1.4%,0.8%,i,-0.9%,4.1%,i
CCOC(=O)[C@H](CCc1ccccc1)NC(C)C(=O)N1CC2(CC1C(=O)O)SCCS2 (stereo not given in full),x,-3.8%,x,x,x,x
Cc1oc(-c2ccccc2NC(=O)c2ccccn2)nc1CNC(=O)c1ccc(Oc2ccccc2)o1,x,-0.8%,x,0.1%,x,x
